Results filed as inconclusive are left out. Activity calls are given as the source filed them. The call rests on the fitted dose curve; in most records, active means well fitted curve in the direction sought with a large enough effect; inconclusive means small, poorly fitted or top-dose-only effect, or another doubt; inactive means no such curve, though single readings can be large; an effect the other way counts as inactive or inconclusive. Where a SMILES comes first, the peptide text is derived from it. The star is where a group is joined. βNA = c1ccc2cc(N*)ccc2c1; Cbz = O=C(OCc1ccccc1)*
Columns and labels:
[1] = P-glycoprotein substrates identified in KB-3-1 adenocarcinoma cell line, qHTS therapeutic library screen (AID 1346986); further: nearly all actives have a fitted effect of over 60% in size
Summary of the method: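 Compounds were tested in dose-response against KB-3-1 and KB-8-5-11 cells at 37 degree C for 72 h, and viability was measured by luminescence. AC50 values came from curve fitting with class-based activity calls.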

[2] = P-glycoprotein substrates identified in KB-8-5-11 adenocarcinoma cell line, qHTS therapeutic library screen (AID 1346987); further: nearly all actives have a fitted effect of over 65% in size; on activity change, negative = cytotoxicity: series mostly up to about 44 µM; on the % scale 0 is the no-effect control and ±100 the full control effect
Summary of the method: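 KB-8-5-11: colchicine-selected sub-line of KB-3-1 over-expressing P-gp; assay medium lacked colchicine. 72 h drug exposure at 37 degree C, CellTiter-Glo.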

[3] = test system: Zika virus NS2B-NS3 protease (unlinked complex); experiment: Primary screen GU Rhodamine qHTS for Zika virus inhibitors: Unlinked NS2B-NS3 protease assay (AID 1347159); further: nearly all actives have a fitted effect of over 60% in size; further: potency means the concentration at half of the fitted maximal effect; on activity change, negative = inhibition: on the % scale 0 is the no-effect control and ±100 the full control effect
Summary of the method: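 Compounds, tested up to 114 microM, were incubated for 15 minutes with 25 nM unlinked NS2B-NS3 protease at pH 8.0. Cleavage of 1.5 microM Rhodamine110 substrate was then followed by fluorescence for 15 minutes.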

[4] = test system: Zika virus NS2B-NS3 protease (linked construct); experiment: Primary screen NINDS Rhodamine qHTS for Zika virus inhibitors (AID 1347160); further: nearly all actives have a fitted effect of over 55% in size; further: potency means the concentration at half of the fitted maximal effect; on activity change, negative = inhibition: on the % scale 0 is the no-effect control and ±100 the full control effect
Summary of the method: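 Percent inhibition, normalized to uninhibited and enzyme-free controls, is fitted to a 4-parameter Hill equation. Fluorescence change comes from a 15-min cleavage of 1.5 microM bis-peptide Rhodamine110 substrate by 25 nM linked NS2B-NS3 at room temperature.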

CC1(C)C2CCC1(C)C(OC(=O)C(O)(CC(=O)O)CC(=O)O)C2 (stereo not drawn)
inactive: Potency [1] | Potency [2] | Potency [3] | Potency [4]

CC(C)CC(NC(=O)OCc1ccccc1)C(=O)NC(CC(C)C)C(=O)NC(CCC(=O)O)C(=O)Nc1ccc2ccccc2c1 (stereo not drawn) (Cbz-Leu-Leu-Glu-βNA; configuration not given here)
active: Potency [3] 11.2 µM | Potency [4] 11.2 µM
inactive: Potency [1] | Potency [2]

C[C@H]1[C@H](C)CC[C@]2(C(=O)OC3OC(CO)C(O)C(O)C3O)CC[C@]3(C(=O)O)C(=CCC4[C@@]5(C)CC[C@H](O[C@@H]6O[C@@H](C)[C@H](OC7OC(CO)C(O)C(O)C7O)[C@@H](O)[C@H]6O)C(C)(C)C5CC[C@]43C)[C@H]12 (stereo partly drawn)
inactive: outcome [1] inactive [at 9.29 µM] | activity change, negative = cytotoxicity [2] -1.84% [at 9.29 µM] | Potency [3] | Potency [4]

CC1=C(C(=O)OC2OC(COC3OC(CO)C(O)C(O)C3O)C(O)C(O)C2O)C(C)(C)CCC1 (stereo not drawn)
inactive: Potency [1] | Potency [2] | Potency [3] | Potency [4]

COCCN1CCC(C(=O)NO)(S(=O)(=O)c2ccc(Oc3ccc(OC(F)(F)F)cc3)cc2)CC1
inactive: Potency [1] | Potency [2] | Potency [3] | Potency [4]

CN(C)c1ccc(C2O[C@@H](c3ccccc3)C[C@H](c3ccccc3)O2)cc1 (stereo partly drawn)
inactive: Potency [1] | Potency [2] | Potency [3] | Potency [4]

C=C1[C@@H]2CC[C@@]3(C)[C@H](c4ccoc4)OC(=O)C[C@]13O[C@H]1CC(=O)C(C)(C)[C@H](C(O)C(=O)OC)[C@]12C (stereo partly drawn)
inactive: Potency [1] | Potency [2] | Potency [3] | Potency [4]

COc1cccc(CN(C(=O)CC(C)(C)C)C2CC(C(=O)N3CCNCC3)N(Cc3ccc4c(c3)OCO4)C2)c1 (stereo not drawn)
inactive: Potency [1] | Potency [2] | Potency [3] | Potency [4]

Cc1cc(CNC(=O)c2cc(C(=O)NCc3ccc(F)c(C)c3)ncn2)ccc1F
inactive: Potency [1] | Potency [2] | Potency [3] | Potency [4]

COC(=O)[C@H](Cc1cccc(C(=N)N)c1)[C@@H](C)NC(=O)c1ccc(-c2cc[n+]([O-])cc2)cc1
inactive: Potency [1] | Potency [2] | Potency [3] | Potency [4]

Cc1ccc(C)c(S(=O)(=O)n2cnc3ccccc32)c1
inactive: Potency [1] | Potency [2] | Potency [3] | Potency [4]

CC1(C)CC[C@]2(C(=O)O[C@@H]3O[C@H](CO)[C@@H](O)[C@H](O)[C@H]3O)CC[C@]3(C)C(=CCC4[C@@]5(C)CC[C@H](O[C@@H]6O[C@H](C(=O)O)[C@@H](O[C@@H]7O[C@H](CO)[C@@H](O)[C@H](O)[C@H]7O)[C@H](O)[C@H]6O)C(C)(C)C5CC[C@]43C)C2C1 (stereo partly drawn)
inactive: outcome [1] inactive [at 9.29 µM] | outcome [2] inactive [at 9.29 µM] | Potency [3] | Potency [4]

COC(=O)C1=COC(OC2OC(CO)C(O)C(O)C2O)C2C(C)CC(=O)C12O (stereo not drawn)
inactive: Potency [1] | Potency [2] | Potency [3] | Potency [4]

C/C=C/C=C/C=C/C(=O)N(C)C(C(=O)NC(C)C(=O)N1CCCC1C(N)=O)C(C)C (stereo not drawn)
inactive: Potency [1] | Potency [2] | Potency [3] | Potency [4]

CC1CC(O)/C=C/C(O)/C=C\C(=O)O1 (stereo not drawn)
inactive: Potency [1] | Potency [2] | Potency [3] | Potency [4]

COc1cc(CC2COC(c3ccc(OC4OC(CO)C(O)C(O)C4O)c(OC)c3)C2CO)ccc1O (stereo not drawn)
inactive: Potency [1] | Potency [2] | Potency [3] | Potency [4]

COC(=O)C1=CO[C@@H](O[C@@H]2O[C@H](CO)[C@@H](O)[C@H](O)[C@H]2O)[C@@H]2[C@@H](C)[C@@H](O)C(O)[C@H]12 (stereo partly drawn)
inactive: Potency [1] | Potency [2] | Potency [3] | Potency [4]

CC1(C)COC(=O)[C@@H]1O[C@@H]1O[C@H](CO)[C@@H](O)[C@H](O)[C@H]1O
inactive: Potency [1] | Potency [2] | Potency [3] | Potency [4]

O=C(/C=C/c1ccc(O)cc1)OC[C@H]1O[C@H](O[C@@]2(CO)O[C@@H](CO)[C@H](O)[C@H]2O)[C@H](O)[C@@H](O)[C@@H]1O
inactive: Potency [1] | Potency [2] | Potency [3] | Potency [4]

C=C[C@@]1(C)CCC2=C([C@H]1OC(C)=O)[C@H](OC(C)=O)CC1[C@](C)(C(=O)OC)CC[C@H](OC(C)=O)[C@]21C (stereo partly drawn)
inactive: Potency [1] | Potency [2] | Potency [3] | Potency [4]

NC[C@H]1CCC[C@@H](CNC(=O)[C@@H](Cc2c[nH]c3ccccc23)NC(=O)N2CCC3(C=Cc4ccccc43)CC2)C1
inactive: Potency [1] | Potency [2] | Potency [3] | Potency [4]

CCNC(=O)OC1CCN(c2nncc3cc(OC)c(OC)cc23)CC1
inactive: Potency [1] | Potency [2] | Potency [3] | Potency [4]

COc1cc(/C=C/C(=O)OCC2OC(OC3(CO)OC(CO)C(O)C3O)C(O)C(O)C2O)ccc1O (stereo not drawn)
inactive: Potency [1] | Potency [2] | Potency [3] | Potency [4]

C[C@@H]1O[C@@H](O[C@@H]2[C@@H](O)[C@H](O[C@@H]3[C@@H](O)[C@@H](O)[C@H](O[C@H]4[C@H](OC(=O)[C@]56CCC(C)(C)C[C@H]5C5=CCC7[C@@]8(C)C[C@H](O)[C@H](O[C@@H]9O[C@H](C(=O)O)[C@@H](O)[C@H](O)[C@H]9O)[C@@](C)(CO)C8[C@H](O)C[C@@]7(C)[C@]5(C)C[C@H]6O)O[C@@H](CO)[C@@H]4O)O[C@H]3C)OC[C@H]2O)[C@H](O)[C@H](O)[C@H]1O (stereo partly drawn)
inactive: outcome [1] inactive [at 9.29 µM] | activity change, negative = cytotoxicity [2] 8.82% [at 9.29 µM] | activity change, negative = inhibition [3] 24.9% [at 19.1 µM] | Potency [4]

CC1(C)CC[C@]2(C(=O)O)CC[C@]3(C)C(=CCC4[C@@]5(C)CC[C@H](O[C@@H]6O[C@H](C(=O)O)[C@@H](O)[C@H](O[C@@H]7O[C@H](CO)[C@H](O)[C@H](O)[C@H]7O)[C@H]6O[C@@H]6O[C@H](CO)[C@@H](O)[C@H](O)[C@H]6O)C(C)(C)C5CC[C@]43C)[C@@H]2C1 (stereo partly drawn)
inactive: outcome [1] inactive [at 5.11 µM] | activity change, negative = cytotoxicity [2] 3.75% [at 5.11 µM] | Potency [4]
active: Potency [3] 5.62 µM

CSCC1OC(n2cnc3c(N)ncnc32)C(O)C1O (stereo not drawn)
inactive: Potency [1] | Potency [2] | Potency [3] | Potency [4]

COc1cnc(-n2cnc(C)n2)c2[nH]cc(C(=O)C(=O)N3CCN(C(=O)c4ccccc4)CC3)c12
inactive: Potency [1] | Potency [2] | Potency [3] | Potency [4]

COC(=O)c1c(CC=C(C)C)c(OC2OC(CO)C(O)C(O)C2O)c2ccccc2c1OC1OC(CO)C(O)C(O)C1O (stereo not drawn)
inactive: Potency [1] | Potency [2] | Potency [3] | Potency [4]

C[C@H](O)C(O)(C(=O)OCc1ccccc1NC(=O)CCC(N)C(=O)O)[C@H](C)O (stereo partly drawn)
inactive: Potency [1] | Potency [2] | Potency [3] | Potency [4]

CC1CCC2(C(=O)OC3OC(CO)C(O)C(O)C3O)CCC3(C)C(=CCC4C5(C)CCC(O)C(C)(CO)C5CCC43C)C2C1(C)O (stereo not drawn)
inactive: Potency [1] | Potency [2] | Potency [3] | Potency [4]

CC(=O)OCC1OC(O[C@H]2CC[C@@]3(C)C(CC[C@]4(C)C3CC=C3[C@@H]5CC(C)(C)CC[C@]5(C(=O)O)CC[C@]34C)[C@]2(C)CO)C(O)C(O)C1OC1OC(C)C(O)C(OC2OCC(O)C(O)C2O)C1O (stereo partly drawn)
inactive: outcome [1] inactive [at 9.29 µM] | outcome [2] inactive [at 9.29 µM] | Potency [3] | Potency [4]

COc1ccc(-c2ccn(CC[C@](C)(C(=O)NO)S(C)(=O)=O)c(=O)c2)c(F)c1
inactive: Potency [1] | Potency [2] | Potency [3] | Potency [4]

Cc1ccc(-c2c(-c3nn(C)c4ncnc(N5CCC(N6CCCCC6)C5)c34)cnn2C)cc1 (stereo not drawn)
inactive: Potency [1] | Potency [2] | Potency [3] | Potency [4]

COC(=O)c1cc(OC)cc(OC)c1C(=O)c1c(OC)cc2c(c1O)C1CCC(O)C(C)(O2)O1 (stereo not drawn)
inactive: Potency [1] | Potency [2] | Potency [3] | Potency [4]

COC(=O)C1=CO[C@@H](O[C@@H]2O[C@H](CO)[C@@H](O)[C@H](O)[C@H]2O)[C@@H]2[C@@H](C)[C@@H](OC(=O)/C=C/c3ccccc3)[C@@H](O)[C@H]12
inactive: Potency [1] | Potency [2] | Potency [3] | Potency [4]

COC(=O)C1=COC(O[C@@H]2O[C@H](CO)[C@@H](O)[C@H](O)[C@H]2O)[C@@H]2[C@@](C)(O)[C@@H](OC(=O)/C=C/c3ccccc3)C[C@]12O (stereo partly drawn)
inactive: Potency [1] | Potency [2] | Potency [3] | Potency [4]

CC1(C)CCCC2(C)c3c4c(c(=O)oc(=O)c3=CCC12)=CCC1C(C)(C)CCCC41C (stereo not drawn)
inactive: Potency [1] | Potency [2] | Potency [3] | Potency [4]

— PubChem BioAssay (NCATS)
